Source: the supplement of paper PMC6555819

Columns and labels:
Assay in all cases: PBM binding z-score (relative to random genomic background probes); higher = stronger binding; sequences stand for … in GC…GCGATTGACAGCGTAGAATGAAGG
[1] = system: PPARg:RXRa DBDmut IVT, anti-RXR (DBD mutation: RXRa K156A/R161A, NR concentration 270 nM, RXRa partner concentration 90 nM)
In short: (§1)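 On custom Agilent 4×180K arrays, double-stranded probes with 34-nt variable regions carried direct-repeat seeds, single-nucleotide variants, half-site ablations or random human genomic background. Ligand-free nuclear receptor dimers were applied for 1 h, and binding was read with antibodies against each partner (one per run). Binding z-scores come from regression-normalized fluorescence, with the random background probes as reference.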

[2] = system: PPARg:RXRa IVT, anti-PPARg (NR concentration 270 nM, RXRa partner concentration 90 nM)
In short: as §1

[3] = system: PPARg DBDmut:RXRa IVT, anti-PPARg (DBD mutation: PPARg1 K132A/R137A, NR concentration 270 nM, RXRa partner concentration 90 nM)
In short: as §1

[4] = system: PPARg DBDmut IVT, anti-PPARg (DBD mutation: PPARg1 K132A/R137A, NR concentration 270 nM)
In short: as §1

[5] = system: PPARg homodimer (NR concentration 180 nM)
In short: as §1

[6] = system: PXR:RXRa (NR concentration 270 nM, RXRa partner concentration 90 nM)
In short: as §1

[7] = system: PXR homodimer (NR concentration 270 nM)
In short: as §1

[8] = system: RARa:RXR (NR concentration 270 nM, RXRa partner concentration 90 nM)
In short: as §1

[9] = system: RARa homodimer (NR concentration 270 nM)
In short: as §1

[10] = system: RARb:RXRa (NR concentration 270 nM, RXRa partner concentration 90 nM)
In short: as §1

[11] = system: RARb homodimer (NR concentration 270 nM)
In short: as §1

[12] = system: RARg:RXRa (NR concentration 270 nM, RXRa partner concentration 90 nM)
In short: as §1

[13] = system: RARg homodimer (NR concentration 270 nM)
In short: as §1

[14] = system: RXRa DBDmut IVT, anti-RXR (DBD mutation: RXRa K156A/R161A, NR concentration 90 nM)
In short: as §1

[15] = system: RXRa homodimer (NR concentration 180 nM)
In short: as §1

[16] = system: THRa:RXRa (NR concentration 90 nM, RXRa partner concentration 90 nM)
In short: as §1

[17] = system: THRa homodimer (NR concentration 90 nM)
In short: as §1

[18] = system: VDR homodimer (NR concentration 270 nM)
In short: as §1

What does the source list for TCATATAGGTAATACAGGTGAAAATCGGCATCTA?
PBM binding z-score [1]: 3.9; PBM binding z-score [2]: 3.09; PBM binding z-score [3]: 1.52; PBM binding z-score [4]: 1.47; PBM binding z-score [5]: 1.22; PBM binding z-score [6]: 0.9; PBM binding z-score [7]: 0.486; PBM binding z-score [8]: 1.46; PBM binding z-score [9]: 1.89; PBM binding z-score [10]: 0.59; PBM binding z-score [11]: 0.328; PBM binding z-score [12]: 0.729; PBM binding z-score [13]: 0.82; PBM binding z-score [14]: 1.8; PBM binding z-score [15]: 1.72; PBM binding z-score [16]: 0.836; PBM binding z-score [17]: 0.391; PBM binding z-score [18]: 0.435

What does the source list for TCGAGTAGGTTACCAATGGGGCACTCAGCTTTCT?
PBM binding z-score [1]: 3.78; PBM binding z-score [2]: 3.08; PBM binding z-score [3]: -0.534; PBM binding z-score [4]: 0.223; PBM binding z-score [5]: -0.453; PBM binding z-score [6]: 0.0109; PBM binding z-score [7]: -0.848; PBM binding z-score [8]: 0.158; PBM binding z-score [9]: -0.688; PBM binding z-score [10]: 0.948; PBM binding z-score [11]: 0.601; PBM binding z-score [12]: 1.21; PBM binding z-score [13]: 0.434; PBM binding z-score [14]: 0.0606; PBM binding z-score [15]: 0.428; PBM binding z-score [16]: 0.0127; PBM binding z-score [17]: -0.648; PBM binding z-score [18]: -0.704

How did the PBM binding z-score [1] turn out when CAAACTAGGTCACGAAAGGTGAAAGTCGAATGAC was run?
The PBM binding z-score was 8.57.

And the PBM binding z-score [2]?
Its PBM binding z-score is 8.88.

What about the PBM binding z-score [3] of the same sequence?
Its PBM binding z-score is 1.44.

What about the PBM binding z-score [4] of the same sequence?
The PBM binding z-score was 1.5.

What about the PBM binding z-score [5] of the same sequence?
The PBM binding z-score was 3.13.

What about the PBM binding z-score [6] of the same sequence?
Its PBM binding z-score is 4.13.

What about the PBM binding z-score [7] of the same sequence?
The PBM binding z-score was 0.228.

And the PBM binding z-score [8]?
The PBM binding z-score was 4.69.

And the PBM binding z-score [9]?
Its PBM binding z-score is 1.24.

What about the PBM binding z-score [10] of the same sequence?
The PBM binding z-score was 4.84.

What about the PBM binding z-score [11] of the same sequence?
The PBM binding z-score was 4.73.

And the PBM binding z-score [12]?
Its PBM binding z-score is 5.68.

What about the PBM binding z-score [13] of the same sequence?
Its PBM binding z-score is 6.37.

What about the PBM binding z-score [14] of the same sequence?
The PBM binding z-score was 1.59.

And the PBM binding z-score [15]?
The PBM binding z-score was 5.25.

What about the PBM binding z-score [16] of the same sequence?
The PBM binding z-score was 4.82.

What about the PBM binding z-score [17] of the same sequence?
The PBM binding z-score was 1.92.

And the PBM binding z-score [18]?
The PBM binding z-score was 0.591.

ACTTACGGGCCAACGAGGTTATAGCACGCGTATA was tested. Which PBM binding z-score [1] did it give?
Its PBM binding z-score is 0.992.

What about the PBM binding z-score [2] of the same sequence?
The PBM binding z-score was 0.418.

And the PBM binding z-score [3]?
Its PBM binding z-score is 0.118.

And the PBM binding z-score [4]?
The PBM binding z-score was 0.119.

And the PBM binding z-score [5]?
The PBM binding z-score was 0.076.

And the PBM binding z-score [6]?
Its PBM binding z-score is 1.

And the PBM binding z-score [7]?
The PBM binding z-score was 0.334.

And the PBM binding z-score [8]?
The PBM binding z-score was 1.16.

And the PBM binding z-score [9]?
The PBM binding z-score was 0.0529.

And the PBM binding z-score [10]?
The PBM binding z-score was 1.05.

What about the PBM binding z-score [11] of the same sequence?
The PBM binding z-score was 1.08.

And the PBM binding z-score [12]?
The PBM binding z-score was 0.977.

And the PBM binding z-score [13]?
The PBM binding z-score was 0.949.

What about the PBM binding z-score [14] of the same sequence?
The PBM binding z-score was 0.889.

What about the PBM binding z-score [15] of the same sequence?
The PBM binding z-score was 1.01.

And the PBM binding z-score [16]?
The PBM binding z-score was 1.76.

What about the PBM binding z-score [17] of the same sequence?
The PBM binding z-score was 0.399.

And the PBM binding z-score [18]?
The PBM binding z-score was 1.31.

Which results are given for CCTACTGGGCCATTCAGAGGTCATTCATCATATG?
PBM binding z-score [1]: 4.22; PBM binding z-score [2]: 4.45; PBM binding z-score [3]: -0.0468; PBM binding z-score [4]: 0.03; PBM binding z-score [5]: 2.18; PBM binding z-score [6]: 4.81; PBM binding z-score [7]: 2.5; PBM binding z-score [8]: 4.07; PBM binding z-score [9]: 0.581; PBM binding z-score [10]: 2.9; PBM binding z-score [11]: 4.11; PBM binding z-score [12]: 4.47; PBM binding z-score [13]: 2.94; PBM binding z-score [14]: 0.971; PBM binding z-score [15]: 3.37; PBM binding z-score [16]: 3.14; PBM binding z-score [17]: 1.51; PBM binding z-score [18]: 3.85

With TGTATTAGTTGAAGGGCAACCGACGAGTCCGTTT as the sequence, how does the PBM binding z-score [1] read?
The PBM binding z-score was 0.404.

What about the PBM binding z-score [2] of the same sequence?
The PBM binding z-score was 0.87.

What about the PBM binding z-score [3] of the same sequence?
Its PBM binding z-score is 0.403.

What about the PBM binding z-score [4] of the same sequence?
Its PBM binding z-score is 1.05.

What about the PBM binding z-score [5] of the same sequence?
The PBM binding z-score was 1.27.

What about the PBM binding z-score [6] of the same sequence?
The PBM binding z-score was 0.63.

What about the PBM binding z-score [7] of the same sequence?
Its PBM binding z-score is 0.962.

And the PBM binding z-score [8]?
Its PBM binding z-score is 0.3.

What about the PBM binding z-score [9] of the same sequence?
Its PBM binding z-score is 0.995.

What about the PBM binding z-score [10] of the same sequence?
Its PBM binding z-score is 1.5.

And the PBM binding z-score [11]?
The PBM binding z-score was 1.63.

What about the PBM binding z-score [12] of the same sequence?
Its PBM binding z-score is 0.727.

What about the PBM binding z-score [13] of the same sequence?
Its PBM binding z-score is 1.06.

What about the PBM binding z-score [14] of the same sequence?
The PBM binding z-score was 0.401.

And the PBM binding z-score [15]?
Its PBM binding z-score is 0.406.

What about the PBM binding z-score [16] of the same sequence?
The PBM binding z-score was 0.237.

What about the PBM binding z-score [17] of the same sequence?
The PBM binding z-score was 0.213.

What about the PBM binding z-score [18] of the same sequence?
Its PBM binding z-score is 1.55.

How did the PBM binding z-score [1] turn out when TCATATAGGTAAATGCTAGGTGACAGTCCGATCT was run?
Its PBM binding z-score is 4.18.

What about the PBM binding z-score [2] of the same sequence?
The PBM binding z-score was 3.05.

What about the PBM binding z-score [3] of the same sequence?
The PBM binding z-score was 1.51.

And the PBM binding z-score [4]?
The PBM binding z-score was 0.754.

What about the PBM binding z-score [5] of the same sequence?
Its PBM binding z-score is 0.369.

What about the PBM binding z-score [6] of the same sequence?
The PBM binding z-score was 0.559.

And the PBM binding z-score [7]?
Its PBM binding z-score is 0.133.

What about the PBM binding z-score [8] of the same sequence?
Its PBM binding z-score is 0.861.

And the PBM binding z-score [9]?
The PBM binding z-score was 0.862.

And the PBM binding z-score [10]?
Its PBM binding z-score is 0.403.

And the PBM binding z-score [11]?
Its PBM binding z-score is 0.444.

And the PBM binding z-score [12]?
Its PBM binding z-score is 0.642.

What about the PBM binding z-score [13] of the same sequence?
Its PBM binding z-score is 0.401.

What about the PBM binding z-score [14] of the same sequence?
The PBM binding z-score was 1.28.

What about the PBM binding z-score [15] of the same sequence?
Its PBM binding z-score is 0.653.

What about the PBM binding z-score [16] of the same sequence?
Its PBM binding z-score is 1.4.

And the PBM binding z-score [17]?
Its PBM binding z-score is 0.389.

And the PBM binding z-score [18]?
The PBM binding z-score was 0.525.
